LASV entry inh = inhibitors of Lassa virus binding or entry into cells. 4.1% of 18,000 active. Potency, µM (top dose mostly 49.2 µM), for inactives: at the highest dose activity change, negative = inhibition, actives largely listed as inhibitors. Lassa virus pseudotyped entry inhibition, cell-based qHTS
Marburg entry = Marburg virus entry inhibition | Potency, µM (titrated, usually from 49.2 µM), inactives show top-dose activity change, negative = inhibition, hits mostly inhibitors | 6.5% of 18,000 active | Marburg virus pseudotype entry/binding inhibition, cell-based
* marks the source's active call; other numbers are inactive results; ! = a repeat was not active; [ ] = another dose, or the depositor's remark. Hits are enriched below; roughly 8.6% of the tested compounds scored in any of these assays. Calls come from the whole dose curve; tested in HEK293 cells. % is set by controls: 0 for no effect and ±100 for the full control effect; potency is the fitted concentration of half-maximal effect.

Results for COCCCC/C(=N\OCCN)c1ccc(C(F)(F)F)cc1 ?
LASV entry inh: -17%; Marburg entry: 14µM*

Results for Nc1ccn(C2OC(CO)C(O)C2O)c(=O)n1 (stereo not drawn) ?
LASV entry inh: 1.3µM*!; Marburg entry: 1µM*!

What do the screens show for `CCN1CCN(c2cc(-c3ccc(F)cc3)c3c(n2)CCCCCC3)CC1`?
LASV entry inh: 13µM*; Marburg entry: 7.9µM*

How did COc1cccc(CCc2ccccc2OCC(CN(C)C)OC(=O)CCC(=O)O)c1 (stereo not drawn) do in these assays?
LASV entry inh: 22µM*; Marburg entry: 11µM*

Results for COC[C@H]1O[C@@H](c2c(OC)cc(OC)cc2OC)[C@H](OC)[C@@H](OC)[C@H]1OC ?
LASV entry inh: 3%[8.59 µM]; Marburg entry: -10%[8.59 µM]

How did COC(=O)C1=C(C)N(CC2CC2)C(N(C)Cc2ccc(OC)cc2)=NC1c1ccccc1 (stereo not drawn) do in these assays?
LASV entry inh: 8%[8.59 µM]; Marburg entry: -14%[8.59 µM]

Results for COc1ccc(COc2cc(-c3cccc(OC)c3)nc3ccc(NC(C)=O)cc23)cc1 ?
LASV entry inh: -14%; Marburg entry: 11%

What do the screens show for `C[C@@H]1CC[C@H]2C(=O)N(Cc3ccccc3)C[C@H](O)CN2[C@@H]1c1ccc(Br)cc1`?
LASV entry inh: -1%[8.59 µM]; Marburg entry: 3%[8.59 µM]

How did Nc1ncnc2c1ccn2[C@@H]1O[C@H](CO)[C@@H](O)[C@H]1O do in these assays?
LASV entry inh: 2.5µM*; Marburg entry: 1.4µM*

What do the screens show for `COc1cc(OC)c2ccc(=O)oc2c1C(CCN1CCOCC1)c1ccc(N(C)C)cc1` (stereo not drawn)?
LASV entry inh: 6%; Marburg entry: -11%

How did CC(CN1c2ccccc2Sc2ccc(S(=O)(=O)N(C)C)cc21)N(C)C (stereo not drawn) do in these assays?
LASV entry inh: -5%; Marburg entry: inconclusive

Results for COC[C@@H](OC(C)=O)[C@H]1OCc2ccccc2[C@@H]1C=Cc1ccccc1 ?
LASV entry inh: 11%[8.59 µM]; Marburg entry: 14%[8.59 µM]

How did CC1=CC[C@@H](COc2ccccc2)O[C@@]2(C1)C(=O)Nc1cccc(Br)c12 do in these assays?
LASV entry inh: 41%[8.59 µM]; Marburg entry: 4%[8.59 µM]

How did OC[C@H]1O[C@@H](n2cnc3c(NCc4ccco4)ncnc32)[C@H](O)[C@@H]1O do in these assays?
LASV entry inh: inconclusive; Marburg entry: 13µM*

What do the screens show for `COc1cc(COc2cc(N)c(Cl)cc2C(=O)CCC2CCN(CCNS(C)(=O)=O)CC2)cc(OC)c1`?
LASV entry inh: inconclusive; Marburg entry: 7.9µM*

What do the screens show for `CC(=O)c1ccc2c(c1)N(CCCN(C)C)c1ccccc1S2`?
LASV entry inh: -15%[17.8 µM]; Marburg entry: inconclusive

Results for C=CCN1[C@@H](CC(C)C)COc2c(Cl)cccc2S1(=O)=O ?
LASV entry inh: 19%; Marburg entry: -9%

How did CC1(C)CC(n2cnc(-c3ccc(F)cc3)c2-c2ccnc(N)n2)CC(C)(C)N1 do in these assays?
LASV entry inh: 27%; Marburg entry: inconclusive

Results for CCCCCc1cc(O)c2c(c1)OC(C)(C)[C@@H]1CCC(C)=C[C@@H]21 ?
LASV entry inh: 35µM*; Marburg entry: -23%

How did COc1ccc2c(c1)OC/C(=C\c1ccc(OC)c(O)c1)C2=O do in these assays?
LASV entry inh: -17%; Marburg entry: 13µM*

What do the screens show for `CN1[C@@H]2CC[C@H]1CC(O[C@@H](c1ccccc1)c1ccc(Cl)cc1)C2` (stereo partly drawn)?
LASV entry inh: 10µM*; Marburg entry: 4.5µM*

Results for C#CC[C@@]1(C(=O)OC)C=C[C@@H](C)[C@H](c2ccccc2Br)N1C(=O)C(F)(F)F ?
LASV entry inh: 13%[8.59 µM]; Marburg entry: -2%[8.59 µM]

Results for Cc1ccc(CN2CC(N3CCN(C(=O)c4ccco4)CC3)CS2(=O)=O)cc1 (stereo not drawn) ?
LASV entry inh: 13%; Marburg entry: 27%

Results for CCS(=O)(=O)NCc1c(C)ncc2c1CCN(C(=O)c1csc(-c3cccs3)n1)C2 ?
LASV entry inh: -23%; Marburg entry: 4%

How did COCCN1C(=O)NC(c2cccc(F)c2)C(C(C)=O)=C1C (stereo not drawn) do in these assays?
LASV entry inh: 5%[8.59 µM]; Marburg entry: -6%[8.59 µM]

How did O=C(OCc1cn([C@H]2CN(C(=O)C3CCCCC3)[C@@H](c3ccccc3)C[C@H]2O)nn1)c1ccccc1 do in these assays?
LASV entry inh: -28%; Marburg entry: inconclusive

How did CC(=CC[Si](C)(C)C)CCC=O do in these assays?
Marburg entry: -25%[8.59 µM]

How did NCCCCCCNS(=O)(=O)c1ccc2c(Cl)cccc2c1 do in these assays?
LASV entry inh: 28µM*; Marburg entry: 13µM*

How did OC(c1ccccc1)(c1ccccc1)C1CCNCC1 do in these assays?
LASV entry inh: -1%[17.8 µM]; Marburg entry: -25%[17.8 µM]

What do the screens show for `CN(C)Cc1ccccc1-c1ccc2ncnc(NC3CCNCC3)c2c1`?
LASV entry inh: 7%; Marburg entry: 7.1µM*

How did C[C@]12CC[C@H](O)CC1=CC[C@@H]1[C@@H]2CC[C@]2(C)C(=O)CC[C@@H]12 do in these assays?
LASV entry inh: -14%; Marburg entry: -22%

How did CC(=O)Oc1c(-c2ccccc2)oc2c(CC=C(C)C)c3c(c(OC(C)=O)c2c1=O)C=CC(C)(C)O3 do in these assays?
LASV entry inh: 1%; Marburg entry: 1%

How did COC1=C[C@H](C(=O)NCCNC(C)=O)[C@@]2(C)Cc3ccccc3[C@@H]2CC1=O do in these assays?
Marburg entry: -20%[8.59 µM]

Results for CC(C)C[C@H]1COc2c(Cl)cccc2S(=O)(=O)N1C ?
Marburg entry: 12%

What do the screens show for `COc1ccc2c(c1)C13CCCC[C@@H]1C(C2)N(C)CC3` (stereo partly drawn)?
LASV entry inh: 0%[17.8 µM]; Marburg entry: inconclusive

What do the screens show for `CC(=O)c1ccc(OCc2cn(CC(=O)c3ccc(O)cc3)nn2)cc1C`?
LASV entry inh: 8%; Marburg entry: 12%

How did CN1[C@@H]2CC[C@H]1CC(OC(=O)c1c[nH]c3ccccc13)C2 (stereo partly drawn) do in these assays?
LASV entry inh: inconclusive; Marburg entry: 20µM*!

Results for COC(=O)C1=C(C)N(Cc2ccccc2)C(=NCCc2ccc(O)cc2)NC1c1ccc(Br)cc1 (stereo not drawn) ?
LASV entry inh: -24%[8.59 µM]; Marburg entry: 2%[8.59 µM]

Results for CCCCCCCc1cc2ccccc2c2c(C(C)=O)c(-c3ccccc3)c(C(=O)OC)n12 ?
LASV entry inh: 6%[8.59 µM]; Marburg entry: -16%[8.59 µM]

How did CCN(CC)C(=O)c1cc(S(=O)(=O)Cc2ccccc2)c(N2CCC(c3ccccc3)CC2)cc1N(CC)CCN(C)C do in these assays?
LASV entry inh: 14µM*; Marburg entry: 5µM*

What do the screens show for `COC(=O)CC=C[C@@H](C)[C@@H](Cc1ccccc1Br)OC`?
Marburg entry: -4%[8.59 µM]

How did Cc1c(C(=O)NCCc2cccnc2)cnn1-c1nccc(-c2ccccc2F)n1 do in these assays?
LASV entry inh: -5%; Marburg entry: 37%

What do the screens show for `Cc1ccc2c(-c3ccnc(Nc4ccc5c(c4)OCCO5)n3)c(-c3ccc(C(F)(F)F)cc3)nn2n1`?
Marburg entry: 16µM*

High-throughput results deposited in PubChem by National Center for Advancing Translational Sciences (NCATS).
